NOMO-1 viab: STK33 inhibitor candidate reducing NOMO-1 cell viability; NOMO-1 AML viability, CellTiter-Glo luminescence, 72 h; inhibition, % (concentration not given with the values); hit rate 7.5% among 37,000; AID 2330; in the data active means inhibition above about 80%; inconclusive means no clear call, values can overlap the other calls
U2OS ROS induce: cancer cell ROS induction | hit rate 2% among 46,000 | AID 624156 | ROS induction (% of piperlongumine), % at 10 µM | U2OS ROS induction, H2DCF-DA fluorescence; in the data active means ROS induction above about 79%, passing the limit was not always enough; inconclusive means no clear call, values can overlap the other calls
Each line names hits and unclear results; the compound was inactive in the other large screens. The sample as a whole holds a higher share of hits than the screen did.

CC(=O)Oc1c(I)c(=O)n(C)c2ccccc12	NOMO-1 viab 120.8
C[C@H](CO)N1C[C@H](C)[C@H](CN(C)Cc2ccc3c(c2)OCO3)Oc2c(NC(=O)Nc3ccc(F)cc3)cccc2C1=O	none
O=S(=O)(c1ccccc1)N1CCN(CC(O)COc2ccc3c(c2)CCC3)CC1 (stereo not drawn)	none
Cc1ccc(-c2nc3ccccc3s2)cc1NC(=O)COc1ccccc1C	none
C[C@H](CO)N1C[C@H](C)[C@H](CN(C)CC2CCCCC2)Oc2c(NS(=O)(=O)c3ccc(F)cc3)cccc2C1=O	none
C[C@H]1CN([C@@H](C)CO)C(=O)c2cccc(NC(=O)Nc3ccccc3)c2O[C@H]1CN(C)Cc1ccc2c(c1)OCO2	none
C[C@@H]1CN([C@H](C)CO)C(=O)c2cccc(NC(=O)c3ccc(-c4nccs4)cc3)c2O[C@@H]1CN(C)C(=O)Nc1ccc2c(c1)OCO2	none
COc1ccc(CN(C)C[C@H]2Oc3ccc(NC(=O)Nc4ccccc4)cc3CC(=O)N([C@@H](C)CO)C[C@H]2C)cc1	none
CC1(C)CCc2cc(-c3ccn(S(=O)(=O)c4ccc(Cl)cc4)n3)ccc2O1	U2OS ROS induce 96
Cc1noc(C)c1NC(=O)Nc1ccc2c(c1)C(=O)N([C@@H](C)CO)C[C@H](C)[C@@H](CN(C)Cc1ccc(C(=O)Nc3ccccc3N)cc1)O2	none
Cc1ccc(S(=O)(=O)N(C)C[C@H]2Oc3ccc(NS(=O)(=O)c4ccc(Cl)cc4)cc3CC(=O)N([C@@H](C)CO)C[C@H]2C)cc1	U2OS ROS induce 211.6
C[C@@H]1CCCCO[C@H](CN(C)Cc2ccc(C(F)(F)F)cc2)[C@@H](C)CN([C@H](C)CO)C(=O)c2cc(NS(=O)(=O)c3ccc(F)cc3)ccc2O1	NOMO-1 viab 100
CCc1nc(-c2ccc(OC)cc2)cc2cc(OC)c(OC)cc12	U2OS ROS induce 109
N=C1/C(=C/c2ccc(OCCOc3ccccc3)c(Cl)c2)C(=O)N=C2SC=CN12	none (no result: NOMO-1 viab)
COCCOC(=O)N1C(=O)[C@@]2(c3ccccc31)[C@H](C(N)=O)[C@H]1C(=O)O[C@H](c3ccccc3)[C@H](c3ccccc3)N1[C@@H]2c1ccc(OCCO)cc1	U2OS ROS induce 124 (no result: NOMO-1 viab)
COC(=O)c1ccccc1N=C(C)C1=C(O)c2ccccc2C1=O	none (no result: NOMO-1 viab)
C[C@@H]1CN([C@H](C)CO)C(=O)Cc2cc(NC(=O)C3CCCCC3)ccc2O[C@@H]1CN(C)Cc1ccc(Cl)c(Cl)c1	NOMO-1 viab 114.2
O=C(Nc1ccc(F)cc1)c1cnccc1C(F)(F)F	none
Cc1nc(SCC(=O)Nc2ccc([N+](=O)[O-])cc2)[nH]c(=O)c1C	none
Cc1ccc(S(=O)(=O)c2nc(-c3ccccc3Cl)oc2NCC2CCCO2)cc1 (stereo not drawn)	none (no result: U2OS ROS induce)
C[C@H]1CN([C@@H](C)CO)C(=O)c2cc(NS(=O)(=O)c3ccc(F)cc3)ccc2O[C@H]1CN(C)Cc1ccncc1	none
C[C@H](CO)N1C[C@H](C)[C@@H](CN(C)Cc2ccccc2)Oc2c(NC(=O)Nc3ccc4c(c3)OCO4)cccc2C1=O	none
Cc1noc(C)c1NC(=O)Nc1cccc2c1O[C@H](CN(C)S(=O)(=O)c1cn(C)cn1)[C@@H](C)CN([C@@H](C)CO)C2=O	none
C[C@@H]1CCCCO[C@@H](CN(C)C(=O)Nc2cccc3ccccc23)[C@@H](C)CN([C@H](C)CO)C(=O)c2cc(NS(=O)(=O)c3ccc(Cl)cc3)ccc2O1	NOMO-1 viab 101.5, U2OS ROS induce 107.3
CC(C)NC(=O)Nc1ccc2c(c1)CC(=O)N([C@@H](C)CO)C[C@@H](C)[C@@H](CN(C)S(=O)(=O)c1ccc(Cl)cc1)O2	none
O=C(/C=C/c1ccc(Cl)cc1)Nc1cccc(Cl)c1	NOMO-1 viab 120
Cc1ccc(S(=O)(=O)N(C)C[C@@H]2Oc3c(NC(=O)Nc4cccc5ccccc45)cccc3C(=O)N([C@H](C)CO)C[C@H]2C)cc1	none
Cc1ccc(-c2ccc(=O)n(CCC(=O)NCCN3C(C)CCCC3C)n2)cc1 (stereo not drawn)	none (no result: NOMO-1 viab)
CC(C)CCNc1cc(C(C)C)c(C#N)c2nc3ccccc3n12	U2OS ROS induce 197 (no result: NOMO-1 viab)
C[C@@H]1CN([C@H](C)CO)C(=O)c2cc(NC(=O)Nc3ccc4c(c3)OCO4)ccc2O[C@@H]1CN(C)Cc1ccc2c(c1)OCO2	U2OS ROS induce inconclusive
C[C@H]1CN([C@@H](C)CO)C(=O)Cc2cc(NC(=O)Nc3ccc(F)cc3)ccc2O[C@H]1CN(C)S(=O)(=O)c1ccc(Cl)cc1	NOMO-1 viab 114
CCCn1c2ccccc2c2nnc(SCCC(=O)O)nc21	none
C[C@H]1CN([C@@H](C)CO)C(=O)Cc2cc(NC(=O)CCCCCC(=O)Nc3ccccc3N)ccc2O[C@@H]1CN(C)Cc1ccc(-c2ccccc2)cc1	NOMO-1 viab 140.4
C[C@@H]1CN([C@@H](C)CO)C(=O)c2cc(NC(=O)Cc3cn(C)c4ccccc34)ccc2O[C@@H]1CN(C)Cc1ccc(Oc2ccccc2)cc1	NOMO-1 viab 113.8
Clc1ccc(-c2ncc3ccccn23)cc1	NOMO-1 viab 129.2
N#Cc1c2c(c(NCCN3CCCCC3)n3c1nc1ccccc13)CCC2	none (no result: NOMO-1 viab)
COCCNC(=O)c1c(NC(=O)c2nc(SC)ncc2Cl)sc2c1CCCC2	NOMO-1 viab 137.6
Cc1ccc(-n2nnc3c(SCC(=O)NCc4ccccc4Cl)ncnc32)cc1	none (no result: NOMO-1 viab)
C[C@H]1CN([C@@H](C)CO)C(=O)c2cccc(NC(=O)Nc3ccc4c(c3)OCO4)c2O[C@H]1CN(C)Cc1ccc(-c2ccccc2)cc1	U2OS ROS induce 102
O=C(NC1CCCC1)c1cc2c(s1)CS(=O)(=O)C2	none (no result: NOMO-1 viab)
Cc1noc(C)c1S(=O)(=O)Nc1ccc2c(c1)CC(=O)N([C@@H](C)CO)C[C@H](C)[C@H](CN(C)CC1CCCCC1)O2	none
O=C(O)C1CC(O)CN1S(=O)(=O)c1ccc(Cl)cc1 (stereo not drawn)	none
Cc1ccc(S(=O)(=O)N(C)C[C@H]2Oc3ccc(NC(=O)Nc4ccc5c(c4)OCO5)cc3CC(=O)N([C@@H](C)CO)C[C@H]2C)cc1	none
COc1ccc(Cl)cc1NC(=O)CSc1nc(N)cc(=O)[nH]1	none
O=C(CSc1nnc(-c2ccncc2)n1-c1ccc(F)cc1)Nc1ccc(Cl)cc1	none
Cc1ccc(S(=O)(=O)Nc2ccc3c(c2)CC(=O)N([C@@H](C)CO)C[C@@H](C)[C@@H](CN(C)Cc2ccc(Cl)c(Cl)c2)O3)cc1	NOMO-1 viab 83.4
C[C@H](CO)N1C[C@H](C)[C@H](CN(C)CC2CCCCC2)Oc2ccc(NS(=O)(=O)c3ccc(Cl)cc3)cc2CC1=O	NOMO-1 viab 97.4
C[C@H](CO)N1C[C@H](C)[C@H](CN(C)CC2CC2)Oc2ccc(NS(=O)(=O)c3ccc(Cl)cc3)cc2CC1=O	none
COc1ccc(CN(C)C[C@@H]2Oc3c(NC(=O)c4ccc(-c5nccs5)cc4)cccc3C(=O)N([C@@H](C)CO)C[C@H]2C)cc1	none
C[C@H](CO)N1C[C@H](C)[C@H](CN(C)Cc2ccccc2)Oc2c(NC(=O)Nc3ccc4c(c3)OCO4)cccc2C1=O	NOMO-1 viab 84
C[C@@H]1CCCCO[C@@H](CN(C)C(=O)Nc2ccc(C(F)(F)F)cc2)[C@@H](C)CN([C@H](C)CO)C(=O)c2cc(NS(=O)(=O)c3cccs3)ccc2O1	NOMO-1 viab 114
C=CCn1c2ccccc2c2nnc(SCC(=O)c3ccc(Cl)cc3)nc21	none
Cc1cc(Br)ccc1NC(=O)Cn1cc([N+](=O)[O-])cn1	none

Screens: PubChem, Broad Institute
